In PMC5540273 (PLoS ONE, 2017):

Assays:
Settings in all cases: concentration: 1 μM, replicates: in singlicate; n = 1
[1] = test system: CHEK1
[2] = test system: CHEK2
[3] = test system: CIT
[4] = test system: CLK1
[5] = test system: CLK2
[6] = test system: CLK3
[7] = test system: CLK4
[8] = test system: CSF1R-autoinhibited
[9] = test system: CSF1R
[10] = test system: CSK
[11] = test system: CSNK1A1L
[12] = test system: CSNK1A1
[13] = test system: CSNK1D
[14] = test system: CSNK1E
[15] = test system: CSNK1G1
[16] = test system: CSNK1G2
[17] = test system: CSNK1G3
[18] = test system: CSNK2A1
[19] = test system: CSNK2A2
[20] = test system: T1, CTK
T1 construct: gene MATK
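Note: KINOMEscan kinase panel screen.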

| SMILES | %Inh [1] | %Inh [2] | %Inh [3] | %Inh [4] | %Inh [5] | %Inh [6] | %Inh [7] | %Inh [8] | %Inh [9] | %Inh [10] | %Inh [11] | %Inh [12] | %Inh [13] | %Inh [14] | %Inh [15] | %Inh [16] | %Inh [17] | %Inh [18] | %Inh [19] | %Inh [20] |
| --- | --- | --- | --- | --- | --- | --- | --- | --- | --- | --- | --- | --- | --- | --- | --- | --- | --- | --- | --- | --- |
| [2H]C([2H])(c1cccc(C(F)(F)F)c1C)n1ccn2c(=O)nc(N3CCOCC3)cc12 [GSK2336394] | 0% | 0% | 11% | 20% | 0% | 14% | 12% | 0% | 0% | 0% | 16% | 0% | 19% | 12% | 9% | 0% | 19% | 0% | 0% | 0% |
| O=C1Cc2cc(Nc3nc(NCc4cccc(S(=O)(=O)C(F)(F)F)c4)ncc3C(F)(F)F)ccc2N1 | 0% | 0% | 0% | 0% | 0% | 0% | 0% | 0% | 9% | 3% | 0% | 12% | 0% | 0% | 11% | 0% | 0% | 12% | 5% | 5% |
| Fc1ccc(-c2nn3c(OCC(F)(F)F)cccc3c2-c2ccncc2)cc1 [GW514784] | 0% | 30% | 99.1% | 2% | 0% | 0% | 0% | 36% | 0% | 0% | 35% | 92.9% | 96.4% | 99% | 0% | 0% | 16% | 0% | 0% | 0% |
| c1ccc(-c2n[nH]cc2-c2ccnc3ccccc23)nc1 [GW271431] | 5% | 0% | 41% | 28% | 7% | 55% | 20% | 11% | 6% | 0% | 19% | 38% | 60% | 69% | 20% | 0% | 24% | 0% | 23% | 0% |
| Cc1ccc(C(=O)NCC(N)=O)cc1-n1c(C)cc(OCc2ccc(F)cc2F)c(Br)c1=O | 17% | 9% | 8% | 0% | 0% | 3% | 12% | 0% | 16% | 0% | 26% | 25% | 19% | 0% | 22% | 10% | 8% | 0% | 0% | 0% |
| CN(C1=C(c2ccccc2)C(=O)NC1=O)c1ccccc1 [SB-334860] | 0% | 16% | 37% | 24% | 12% | 0% | 6% | 0% | 18% | 6% | 0% | 0% | 19% | 17% | 7% | 0% | 22% | 1% | 21% | 0% |
| COc1cc2c(cc1OCCN1CCN(C)CC1)ncc1c3ccc(C#N)cc3[nH]c21 | 83% | 45% | 99.2% | 96.7% | 86% | 25% | 92.6% | 99.3% | 49% | 0% | 0% | 0% | 18% | 0% | 0% | 0% | 0% | 73% | 95.2% | 23% |
| COCCNC(=O)c1ccc(-c2cc(C(=O)NC3CC3)cc(F)c2C)cc1 [GW868318] | 9% | 19% | 1% | 18% | 24% | 37% | 10% | 5% | 19% | 13% | 5% | 9% | 1% | 31% | 0% | 4% | 8% | 0% | 9% | 11% |
